Source: PubChem BioAssay (EPA / NIEHS)
Several values for one entry are separate records, joined by “and”; a condition that tells them apart may be missing. Equal entries are not always repeated. Some structures have more than one record in an assay (separate samples or runs), and their calls can disagree. Activity calls are given as the source filed them. How the source made its calls: active means hit-call score of the fitted dose curve at least 0.9, where 1 is the maximum; inactive means score below 0.9.

How the values were obtained:
[1] = APR_HepG2_MitoMembPot_72hr: Apredica 72-hour HepG2 Assay for Mitochondrial Membrane Potential (AID 2282917); conditions: imaging, actives raise or lower the signal
Outline: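 HepG2 cells dosed 72 hr with compound at 0.39–200 uM in duplicate, 0.5% v/v DMSO final. Mitochondria stained with 250 nM MitoTracker Red CMXRos for 30 min before formaldehyde fixation, imaged by high-content fluorescence; bidirectional fit versus DMSO.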

[2] = APR_HepG2_MicrotubuleCSK_72hr: Apredica 72-hour HepG2 Assay for Microtubule CSK Stabilty (AID 2282919); conditions: HepG2 microtubule cytoskeleton, high-content imaging, actives raise or lower the signal
Outline: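 HepG2 cells were exposed 72 hr to compound at 0.39–200 uM in duplicate (0.5% DMSO final), then fixed and permeabilized. Alpha-tubulin immunofluorescence was imaged by high-content microscopy, with bidirectional fitting against DMSO and taxol as positive control.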

[3] = APR_HepG2_StressKinase_72hr: Apredica 72-hour HepG2 Assay for Stress Kinase (AID 2282921); conditions: HepG2 stress kinase (phospho-c-Jun) imaging, actives raise or lower the signal
Outline: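 Dose 0.39–200 uM (10 pts, duplicate), 0.5% DMSO; 72 h; fix 3.7% formaldehyde 30 min RT; Triton permeabilize; anti-phospho-c-Jun/Cy3 + Hoechst 60 min RT; image 20x; fit gain/loss vs DMSO.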

[4] = APR_HepG2_StressKinase_24hr: Apredica 24-hour HepG2 Assay for Stress Kinase (AID 2282922); conditions: HepG2 stress kinase (phospho-c-Jun) imaging, actives raise or lower the signal
Outline: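 HepG2 cells exposed 24 h to 0.39–200 uM compound in duplicate (0.5% v/v DMSO final). Cells fixed in 3.7% formaldehyde, permeabilized and immunostained for phospho-c-Jun; read by high-content fluorescence imaging, fitted bidirectionally against DMSO.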

[5] = APR_HepG2_p53Act_72hr: Apredica 72-hour HepG2 Assay for p53 Activation (AID 2282923); conditions: high-content imaging, actives raise or lower the signal;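 further: average cellular p53 protein immunofluorescence intensity in HepG2 cells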
Outline: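 10-pt conc. 0.39–200 uM, duplicate, 0.5% DMSO; 72 hr exposure; 3.7% formaldehyde fix, 0.5% Triton perm; sheep anti-p53/Cy5 + Hoechst; ArrayScan 20x, 6 images/well; gain/loss fit vs DMSO.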

[6] = APR_HepG2_NuclearSize_72hr: Apredica 72-hour HepG2 Assay for Nuclear Size (AID 2282925); conditions: high-content imaging, actives raise or lower the signal
Outline: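 HepG2 cells dosed 72 h at 0.39–200 uM (10 concentrations, duplicate) in 0.5% v/v DMSO final. Fixed, Hoechst 33342-stained nuclei imaged; nuclear diameter measured by automated image analysis. Bidirectional fit versus DMSO.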

[7] = ATG_CRE_CIS: Attagene CIS-FACTORIAL HepG2 Assay for human cAMP Responsive Element (CRE) binding protein 3 (AID 2282926); conditions: HepG2 CRE cis-reporter, Attagene multiplexed mRNA; actives raise or lower the signal
Outline: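 Human liver HepG2, transient MRTU transfection, 24 h compound exposure. Total RNA → oligo(dT) RT → PCR → 6-FAM primer extension → HpaI cut → CE. Activity called both directions vs DMSO.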

[8] = molecular target: CCAAT/enhancer-binding protein beta (Homo sapiens) (UniProt P17676); assay: ATG_C_EBP_CIS: Attagene CIS-FACTORIAL HepG2 Assay for human CCAAT/Enhancer Binding Protein (C/EBP) beta (AID 2282927); conditions: HepG2 Attagene cis-factorial transcription factor reporter; actives raise or lower the signal
CCAAT/enhancer-binding protein beta (Homo sapiens), sequence (P17676 whole entry, looked up): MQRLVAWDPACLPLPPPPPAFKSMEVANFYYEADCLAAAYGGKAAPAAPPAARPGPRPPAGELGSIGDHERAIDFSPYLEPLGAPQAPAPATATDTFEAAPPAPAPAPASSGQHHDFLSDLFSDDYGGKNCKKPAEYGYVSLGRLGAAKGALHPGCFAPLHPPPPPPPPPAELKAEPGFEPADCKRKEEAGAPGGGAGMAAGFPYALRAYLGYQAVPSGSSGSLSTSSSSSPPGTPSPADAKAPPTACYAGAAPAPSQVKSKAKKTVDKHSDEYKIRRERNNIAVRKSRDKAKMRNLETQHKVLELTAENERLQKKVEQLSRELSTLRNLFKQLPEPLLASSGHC
Outline: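 HepG2 transiently transfected with multiplexed reporter units under cis-regulatory promoters reporting endogenous C/EBPb activity. After 24 h exposure, reporter mRNA assayed by RT-PCR, fluorescent labelling, HpaI digestion and capillary electrophoresis; bidirectional fitting versus DMSO.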

[9] = ATG_CMV_CIS: Attagene CIS-FACTORIAL HepG2 Assay for human CMV (Internal Marker) (AID 2282928); conditions: HepG2 CMV promoter reporter, transcription factor profiling; actives raise or lower the signal;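 further: endpoint acts as a background internal control marker rather than a target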
Outline: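 HepG2 cells transiently transfected with multiple cis-regulated reporter units; 24 h compound exposure. Reporter mRNA quantified by RT-PCR, 6-FAM primer-extension labeling, HpaI digestion and capillary electrophoresis; bidirectional fitting against DMSO baseline.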

[10] = ATG_DR4_LXR_CIS: Attagene CIS-FACTORIAL HepG2 Assay for human Liver X Receptor (LXR), DR4 submotif (AID 2282929); conditions: HepG2 Attagene DR4 cis-reporter, mRNA transcription; actives raise or lower the signal
Outline: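 HepG2 cells transiently transfected with cis-promoter-driven multiplexed reporter units (DR4 element) were dosed for 24 h. Reporter mRNA was quantified by RT-PCR, fluorescent primer extension, HpaI digestion and capillary electrophoresis; bidirectional fitting versus DMSO baseline.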

[11] = molecular target: Aryl hydrocarbon receptor (Homo sapiens) (UniProt P35869); assay: ATG_Ahr_CIS: Attagene CIS-FACTORIAL HepG2 Assay for human Aryl Hydrocarbon Receptor (Ahr) (AID 2282930); conditions: HepG2 AhR cis-factorial reporter transcription; actives raise or lower the signal
Aryl hydrocarbon receptor (Homo sapiens), sequence (P35869 whole entry, looked up): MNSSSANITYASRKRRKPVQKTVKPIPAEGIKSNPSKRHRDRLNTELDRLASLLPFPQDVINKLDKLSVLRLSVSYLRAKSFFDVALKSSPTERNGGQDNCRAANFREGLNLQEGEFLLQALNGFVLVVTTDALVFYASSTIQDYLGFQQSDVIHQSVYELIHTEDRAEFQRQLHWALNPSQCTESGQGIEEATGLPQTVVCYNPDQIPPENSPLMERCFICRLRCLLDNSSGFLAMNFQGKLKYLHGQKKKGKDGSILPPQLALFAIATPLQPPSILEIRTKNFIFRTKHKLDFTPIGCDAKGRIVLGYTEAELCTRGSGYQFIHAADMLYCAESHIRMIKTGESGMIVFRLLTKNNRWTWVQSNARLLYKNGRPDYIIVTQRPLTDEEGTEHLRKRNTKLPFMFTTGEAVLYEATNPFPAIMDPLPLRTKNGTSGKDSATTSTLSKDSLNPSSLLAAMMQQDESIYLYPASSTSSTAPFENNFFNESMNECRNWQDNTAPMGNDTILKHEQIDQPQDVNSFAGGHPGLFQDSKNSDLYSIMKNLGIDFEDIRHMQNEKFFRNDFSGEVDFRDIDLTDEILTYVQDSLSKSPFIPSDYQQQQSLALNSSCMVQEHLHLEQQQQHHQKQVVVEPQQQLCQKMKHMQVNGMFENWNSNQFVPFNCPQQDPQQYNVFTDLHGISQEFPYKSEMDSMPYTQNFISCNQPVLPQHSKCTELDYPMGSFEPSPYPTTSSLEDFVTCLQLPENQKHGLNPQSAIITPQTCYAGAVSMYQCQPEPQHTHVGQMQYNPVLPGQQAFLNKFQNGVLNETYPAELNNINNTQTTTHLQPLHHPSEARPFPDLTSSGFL
Outline: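 HepG2 cells transiently transfected with cis-element-driven multiplexed reporter units; endogenous AhR activity read as reporter mRNA 24 h after dosing, via RT-PCR, 6-FAM labelling, HpaI digestion and capillary electrophoresis. Bidirectional fit relative to DMSO.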

[12] = ATG_AP_1_CIS: Attagene CIS-FACTORIAL HepG2 Assay for human Activator Protein 1 (AP-1) (AID 2282931); conditions: HepG2 Attagene cis-factorial AP-1 reporter mRNA; actives raise or lower the signal
Outline: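 HepG2 cells transiently transfected with cis-element-driven multiplex reporter units; 24 h compound exposure. Reporter mRNA quantified by RT-PCR, FAM-labelled fragments resolved by capillary electrophoresis; bidirectional fit versus DMSO baseline.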

[13] = ATG_AP_2_CIS: Attagene CIS-FACTORIAL HepG2 Assay for human Activator Protein 2 (AP-2) (AID 2282932); conditions: HepG2 AP-2 cis-reporter, Attagene transcription factor profiling; actives raise or lower the signal
Outline: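 HepG2 cells transiently transfected with cis-element reporter units and exposed for 24 h. Reporter mRNA measured by RT-PCR, FAM labelling, HpaI digestion and capillary electrophoresis. Changes in either direction fitted relative to DMSO.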

[14] = ATG_BRE_CIS: Attagene CIS-FACTORIAL HepG2 Assay for human Bone Morphogenetic Protein (BMP) Response Element (BRE) (AID 2282933); conditions: HepG2 BMP response element reporter, Attagene transcription factor profiling; actives raise or lower the signal
Outline: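 Read-out: reporter mRNA induction quantified by RT-PCR and capillary electrophoresis after 24 h chemical exposure of transfected HepG2 cells. Endogenous factor activity on the BMP response element; gain or loss fitted against DMSO baseline.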

[15] = molecular target: Transcription factor E2F1 (Homo sapiens) (UniProt Q01094); assay: ATG_E2F_CIS: Attagene CIS-FACTORIAL HepG2 Assay for human E2F Transcription Factor 1 (AID 2282935); conditions: HepG2 Attagene cis-reporter, E2F reporter RNA transcripts; actives raise or lower the signal
Transcription factor E2F1 (Homo sapiens), sequence (Q01094 whole entry, looked up): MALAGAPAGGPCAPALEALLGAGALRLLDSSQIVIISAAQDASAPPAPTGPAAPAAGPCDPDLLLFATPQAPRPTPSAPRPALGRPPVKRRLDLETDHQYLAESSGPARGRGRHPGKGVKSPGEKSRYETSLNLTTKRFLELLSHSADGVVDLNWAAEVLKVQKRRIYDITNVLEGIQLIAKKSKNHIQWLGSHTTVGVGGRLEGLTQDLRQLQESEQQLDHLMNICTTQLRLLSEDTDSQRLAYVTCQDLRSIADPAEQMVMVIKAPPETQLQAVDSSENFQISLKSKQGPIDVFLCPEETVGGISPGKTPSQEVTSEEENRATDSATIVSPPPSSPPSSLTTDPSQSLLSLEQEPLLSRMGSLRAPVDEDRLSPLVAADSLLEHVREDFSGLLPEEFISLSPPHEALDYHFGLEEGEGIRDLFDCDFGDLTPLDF
Outline: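 Endogenous E2F1 activity read through cis-promoter reporter units transfected into HepG2. After 24 h compound treatment, reporter mRNA measured by RT-PCR, HpaI digestion and capillary electrophoresis. Bidirectional fit versus DMSO.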

[16] = ATG_E_Box_CIS: Attagene CIS-FACTORIAL HepG2 Assay for human Enhancer Box (E-box) (AID 2282936); conditions: HepG2 E-box cis-reporter transcription, actives raise or lower the signal
Outline: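 HepG2 cells transiently transfected with multiplexed cis-element reporter units, dosed 24 h; reporter mRNA quantified by RT-PCR, 6-FAM labelling, HpaI digestion and capillary electrophoresis. E-box (USF1) signal fitted bidirectionally vs DMSO.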

[17] = APR_HepG2_MitoMass_72hr: Apredica 72-hour HepG2 Assay for Mitochondrial Mass (AID 2282924); conditions: high-content imaging, actives raise or lower the signal;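 further: MitoTracker Red CMXRos stain intensity per cell imaged as mitochondrial mass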
Outline: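 HepG2 cells dosed 72 hr at 0.39–200 uM (0.5% DMSO), in duplicate. MitoTracker Red CMXRos 250 nM loaded 30 min before formaldehyde fixation; high-content fluorescence imaging, bidirectional fit versus DMSO.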

[18] = molecular target: Retinoic acid receptor alpha (Homo sapiens) (UniProt P10276); assay: ATG_DR5_RAR_CIS: Attagene CIS-FACTORIAL HepG2 Assay for human Retinoic Acid Receptor Alpha (RARE), DR5 submotif (AID 2282934); conditions: HepG2 Attagene cis-factorial RARE DR5 reporter, mRNA; actives raise or lower the signal
Retinoic acid receptor alpha (Homo sapiens), sequence (P10276 whole entry, looked up): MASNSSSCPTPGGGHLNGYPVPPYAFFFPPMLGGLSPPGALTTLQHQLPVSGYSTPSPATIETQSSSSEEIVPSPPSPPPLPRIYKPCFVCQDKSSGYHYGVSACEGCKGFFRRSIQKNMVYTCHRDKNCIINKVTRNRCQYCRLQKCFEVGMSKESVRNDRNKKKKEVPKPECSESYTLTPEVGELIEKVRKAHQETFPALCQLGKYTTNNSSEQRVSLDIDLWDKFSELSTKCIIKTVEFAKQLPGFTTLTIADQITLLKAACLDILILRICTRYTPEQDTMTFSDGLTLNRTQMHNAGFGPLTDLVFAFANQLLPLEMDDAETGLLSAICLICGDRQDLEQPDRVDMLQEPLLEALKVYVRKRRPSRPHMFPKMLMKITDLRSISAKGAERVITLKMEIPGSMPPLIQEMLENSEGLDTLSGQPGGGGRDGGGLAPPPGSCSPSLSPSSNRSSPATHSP
Outline: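 HepG2 cells transiently transfected with multiplexed reporter units; DR5 cis-element drives reporter through endogenous transcription factors. After 24 h dosing, reporter mRNA quantified by RT-PCR, fluorescent labeling, HpaI digestion and capillary electrophoresis; bidirectional fitting versus DMSO.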

[19] = APR_HepG2_P-H2AX_24hr: Apredica 24-hour HepG2 Assay for H2AX Phosphorylation (AID 2282920); conditions: high-content imaging, actives raise or lower the signal
Outline: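 HepG2, 24 hr, cpd 0.39–200 uM (10 conc, duplicate), DMSO 0.5% v/v final. Fix 3.7% formaldehyde, Triton X-100 permeabilize, anti-phospho-H2A.x 1:200 + Hoechst 2 ug/mL. Imaged, bidirectional fit vs DMSO.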

Measured: AC50

COC(=O)CSc1cc(N=c2sc(=O)n3n2CCCC3)c(F)cc1Cl
inactive: [1] | [2] | [3] | [4] | [5] | [6] | [7] | [8] | [9] | [10] | [11] | [12] | [13] | [14] | [15] | [16]

CCCN(CCC)c1c([N+](=O)[O-])cc(C(F)(F)F)c(N)c1[N+](=O)[O-]
active: [2] 51.2 µM | [9] 24.5 µM | [10] 6.65 µM | [11] 28.9 µM | [12] 63 µM | [14] 36.1 µM
inactive: [1] | [3] | [4] | [5] | [17] | [6] | [8] | [13] | [18] | [15]

N[C@@H](Cc1cc(I)c(Oc2ccc(O)c(I)c2)c(I)c1)C(=O)O
active: [12] 22.6 µM
inactive: [1] | [2] | [3] | [4] | [5] | [6] | [7] | [8] | [9] | [10] | [12] | [13] | [14] | [15] | [16]

CCOC(=O)COc1cc(-n2ncc(C(F)(F)F)c(C)c2=O)c(F)cc1Cl
inactive: [1] | [2] | [3] | [4] | [5] | [6] | [7] | [8] | [9] | [10] | [11] | [12] | [13] | [14] | [18] | [15]

O=C(c1ccccc1)C1CCCCC1
inactive: [1] | [2] | [19] | [3] | [4] | [5] | [6] | [8] | [9] | [10] | [11] | [12] | [13] | [14] | [18] | [15]
active: [11] 17.2 µM

COC(=O)c1cccc(C)c1S(=O)(=O)NC(=O)Nc1nc(OCC(F)(F)F)nc(N(C)C)n1
active: [1] 1.33 µM
inactive: [2] | [19] | [3] | [4] | [5] | [6] | [8] | [9] | [10] | [11] | [12] | [13] | [14] | [18] | [15]

S=C(S)NCCNC(=S)S.[Mn+2].[S-]C([S-])=NCCN=C([S-])[S-].[Zn+2]
inactive: [1] | [2] | [3] | [4] | [6] | [7] | [8] | [9] | [10] | [11] | [12] | [13] | [14] | [15]
active: [3] 39.8 µM | [4] 40.9 µM and 82.9 µM | [6] 80.6 µM | [7] 10.1 µM and 9.92 µM | [9] 231 nM and 1.21 µM and 343 nM | [10] 8.2 µM and 50 µM and 67.7 µM | [11] 20.7 µM [middle of 4 runs] | [12] 20.7 µM [middle of 4 runs] | [13] 4.93 µM
